In the OligoGym collection:

Biological target: EPHX2
Assay: pooled miR-30 sensor sort-seq; sequence = guide strand
Conditions: shRNA
Further: reference of the scale not given here.

Row | Sequence | sensor-assay potency score (higher = more potent)
1 | TCTGAAACCAGACTTCTTGAAC | -0.948
2 | TCTCTCAGCACGGTCGTCCAGC | -0.771
3 | TTCAGCTCACACATCAGCTGGG | 0.39
4 | TTTATGGAGAAATTCTTGGGGA | 0.378

Biological target: ERCC2
Assay: as above
Conditions: shRNA

Row | Sequence | sensor-assay potency score (higher = more potent)
5 | TAGAAGTTGAGCAACTTTCGAA | 0.118
6 | TCAAATTCCTCATAGAATCGGC | -0.0111
7 | TTGAGCAACTTTCGAAGCTCTT | -0.541
8 | TTTGATCCTGAGCACCGTCTTC | -1.12
9 | TGGAAGTCCAGGATCTTGGGGT | 0.059
10 | TTCCCATCGACGTCCTTCCCAA | -0.665
11 | TTGAGCAGTAGATGAGTTTGGT | 0.18
12 | TATCGAGCAAGGAAGTATGGGC | 0.161
13 | TCAATCTCTGGCACAGTTCTTG | 0.0123
14 | TTGAGCTCCCGCATGTAGGAGA | -0.477
15 | TGTAGGAGAACTGCTCGGGGTA | -0.658
16 | TGACAGACTGGAAACGCTCAAA | -0.97
17 | TTGCGCTGGATGCACACGCGCT | -1.42
18 | TCTGGCACAGTTCTTGAGCAGT | -0.9
19 | TCGATGATGATGGTGAAGCCTT | -1.27
20 | TTGGGGTAGATGTCCAGCGGGG | -1.14
21 | TCGAAGCTCTTCAATCACCTTC | 0.181
22 | ATTCTCACGAATCTGGAACTGG | -0.416
23 | TTCAGCACAGAATCTGAGGGGC | 0.408
24 | TGAATACACAAGTTTTTGCGGG | 0.0838
25 | AACAGGGATACTGTCTTCCCGG | -1.06
26 | TTAGCAAGGAGGGTGAGCGGGG | -1.04
27 | TAGCTATAAACCACCACATTGG | -1.42
28 | TCGTCTGTCTCTTTGATCCTGA | -0.221
